± gives the standard deviation of the averaged measurements.

The values below come from the supplement of paper PMC6522484.

The test system of test [1] is DLD1. The test can be described thus: cell viability (CellTiter-Glo) relative to plate median (fraction of plate median); higher = more viable cells. The conditions noted are these: 5 µM; treatment time 24 h; reporter: 7TFP. The gist of the method: (§1)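 Values are well luminescence normalised to the plate median, from either a firefly luciferase or a CellTiterGlo readout on parallel plates. The cells, colorectal cancer lines stably transduced with lentiviral 7TFP or TCF4/Wnt firefly luciferase reporters, were treated with library compounds at a final 5 µM for 24 h. The mean of two independent replicates is listed.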
(Cellular ATP, detected with luciferase, serves as a proxy for viable cell number.)

Test [2] relates to HCT116. The description is as above. To be noted: 5 µM; treatment time 24 h; reporter: TCF4/Wnt. In a few lines:
as §1

Test [3] concerns SW480. The test is described as above. The conditions noted are these: 5 µM; treatment time 24 h; reporter: 7TFP. In a few lines: as §1
The subject of test [4] is DLD1. The test can be described thus: TCF/Wnt firefly luciferase reporter signal relative to plate median (fraction of plate median); higher = higher Wnt reporter signal. To be noted: 5 µM; treatment time 24 h; reporter: 7TFP. The gist of the method:
as §1
For orientation: Reporter assays use an easily measured gene product as a stand-in for the process of interest.

For test [5], the system named is SW480. Described as above. The conditions noted are these: 5 µM; treatment time 24 h; reporter: 7TFP. The gist of the method: as §1

Consider `CCC(=O)C1(C)OC1C(C)CC(C)C1OC(=O)CC2(O)CC=C(C)C(O2)/C(C)=C/CCCC(OC2CC(OC(N)=O)C(O)C(C)O2)/C=C/C(C)C(O)C1C` (stereo not given) [Irumamycin], for which the cell viability is 1.07 ± 0.099 in test [1], 1.04 ± 0.035 in test [2] and 1 ± 0.025 in test [3]. The “TCF/Wnt firefly luciferase reporter signal” value worked out at 1.07 ± 0.078 in test [4] and 1.02 ± 0.034 in test [5].
For the compound `CCn1cc(C(=O)O)c(=O)c2cnc(N3CCNCC3)nc21`, the cell viability was 0.976 ± 0.049 in test [1], 0.943 ± 0.12 in test [2] and 1 ± 0.025 in test [3]. The “TCF/Wnt firefly luciferase reporter signal” value in test [4] is 0.891 ± 0.21; in test [5], 0.98 ± 0.13.
With `CC#C[C@]1(O)CC[C@H]2[C@@H]3CCC4=CC(=O)CCC4=C3[C@@H](c3ccc(N(C)C)cc3)C[C@@]21C`, the cell viability was found to be 0.972 ± 0.023 in test [1], 1.04 ± 0.12 in test [2] and 0.931 ± 0.042 in test [3]. Also, the “TCF/Wnt firefly luciferase reporter signal” value was 0.891 ± 0.05 in test [4] and 1.01 ± 0.063 in test [5].
For the compound `O=C(/C=C/c1ccc(O)c(O)c1)O[C@@H]1C[C@](O)(C(=O)O)C[C@@H](O)[C@H]1O`, the values for the cell viability in test [1], in test [2] and in test [3] were 0.9805 ± 0.0064, 0.95 ± 0.071 and 0.9255 ± 0.0092, respectively. Also, the “TCF/Wnt firefly luciferase reporter signal” value in test [4] amounted to 0.931 ± 0.096; in test [5], 0.9705 ± 0.0064.
On to `COc1cc([C@@H]2c3cc4c(cc3[C@@H](O[C@@H]3O[C@@H]5CO[C@@H](C)O[C@H]5[C@H](O)[C@H]3O)[C@H]3COC(=O)[C@H]23)OCO4)cc(OC)c1O`, for which the figures for the cell viability in test [1], in test [2] and in test [3] were 1.03 ± 0.028, 0.895 ± 0.12 and 1.03 ± 0.042, respectively. Also, the results for the “TCF/Wnt firefly luciferase reporter signal” value in test [4] and in test [5] were 0.815 ± 0.14 and 0.879 ± 0.12, respectively.
Take `COC(=O)[C@H](c1ccccc1Cl)N1CCc2sccc2C1`: the cell viability in test [1] is 1.045 ± 0.0071; in test [2], 0.921 ± 0.02; in test [3], 1.07 ± 0.028. Moreover, the “TCF/Wnt firefly luciferase reporter signal” value in test [4] was 0.853 ± 0.041; in test [5] it was 0.906 ± 0.016.
In the case of `O=C(OCC(O)CO)c1ccccc1Nc1ccnc2cc(Cl)ccc12` (stereo not given), the results for the cell viability in test [1], in test [2] and in test [3] were 0.984 ± 0.037, 1.015 ± 0.0071 and 1.02 ± 0.021, respectively. Besides, the “TCF/Wnt firefly luciferase reporter signal” value in test [4] was 0.954 ± 0.15; in test [5], 0.922 ± 0.044.
Regarding `CCOC(=O)C1=C(C)NC(C)=C(C(=O)OC)C1c1cccc([N+](=O)[O-])c1` (stereo not given), the values for the cell viability in test [1], in test [2] and in test [3] were 0.964 ± 0.03, 1.02 ± 0.15 and 0.95 ± 0.057, respectively. In addition, the results for the “TCF/Wnt firefly luciferase reporter signal” value in test [4] and in test [5] were 1.06 ± 0.035 and 1.01 ± 0.039, respectively.
For the compound `O=c1[nH]cc(F)c(=O)[nH]1`, the cell viability was found to be 1.03 ± 0.083 in test [1], 0.905 ± 0.054 in test [2] and 1.11 ± 0.014 in test [3]. For the same compound, the figures for the “TCF/Wnt firefly luciferase reporter signal” value in test [4] and in test [5] were 1.01 ± 0.13 and 0.9685 ± 0.0064, respectively.
In the same order, the values of `C[C@H](CCC(=O)O)[C@H]1CC[C@H]2[C@@H]3CC[C@@H]4CCCC[C@]4(C)[C@H]3CC[C@]12C` are 0.984 ± 0.016, 1.06 ± 0.035, 1.06 ± 0.09, 0.905 ± 0.044 and 1.03 ± 0.059.
The corresponding values for `COc1cc(/C=C/C(=O)CC(=O)/C=C/c2ccc(O)c(OC)c2)ccc1O` are 1.02 ± 0.061, 1.02 ± 0.093, 1.05 ± 0.014, 1.13 ± 0.14 and 0.982 ± 0.14.
The corresponding values for `Nc1ccc(S(=O)(=O)Nc2ccnn2-c2ccccc2)cc1` are 1.03 ± 0.058, 1 ± 0.052, 0.939 ± 0.013, 1 ± 0.011 and 1.06 ± 0.057.
Turning to `C#CCCCCCCCCCCCC(O)CC(O)COC(C)=O` (stereo not given), the cell viability in test [1] was 1.02 ± 0.021; in test [2] it was 1.05 ± 0.089; in test [3], 1.06 ± 0.014. Moreover, the “TCF/Wnt firefly luciferase reporter signal” value in test [4] worked out at 1.08 ± 0.12; in test [5] it was 0.941 ± 0.098.
The corresponding values for `CCn1nc(C(=O)O)c(=O)c2cc3c(cc21)OCO3` are 1.01 ± 0.035, 0.972 ± 0.015, 0.988 ± 0.088, 1 ± 0.11 and 0.875 ± 0.14.
`CN(C(=O)CN(CCO)CC(=O)N(C)C(C)(C)Cc1ccccc1)C(C)(C)Cc1ccccc1`: the cell viability was determined as 1.01 ± 0.022 in test [1], 1.04 ± 0.11 in test [2] and 1.11 in test [3]. Besides, the “TCF/Wnt firefly luciferase reporter signal” value in test [4] came out at 1.15 ± 0.05; in test [5] it was 1.025 ± 0.0071.
